Measured values: PubChem BioAssay (NCATS)
Inconclusive results are not listed. Active and inactive are the calls of the source. Calls come from the whole dose curve; as a rule, active = well fitted inhibition curve with a large enough effect; inconclusive = small, poorly fitted or top-dose-only effect; inactive = flat fitted curve, though single readings scatter. Where a SMILES comes first, the peptide text is derived from it. [ ]: non-standard residue; d: D form. pGlu = O=C1CC[C@@H](C(=O)O)N1; Thz = O=C(O)[C@@H]1CSCN1

Legend:
Experiment in all cases: qHTS profiling for inhibitors of Plasmodium falciparum proliferation (AID 504749); note: nearly all actives have a fitted effect of over 60% in size
Details in all cases: P. falciparum in erythrocytes, SYBR Green DNA, 72 h; series mostly up to 28.7 µM
AS120 = system: AS120
How it was run: (§1)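 Three-day growth assay of blood-stage parasites in erythrocytes (0.3% parasitemia, 2.5% hematocrit) at 37 C, 5% CO2, quantified by SYBR Green DNA staining after overnight detergent lysis.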

ATS189 = system: ATS189
How it was run: as §1

ATS95 = system: ATS95
How it was run: as §1

C2A = system: C2A
How it was run: as §1

CP185 = system: CP185
How it was run: as §1

CP191 = system: CP191
How it was run: as §1

CP192 = system: CP192
How it was run: as §1

CP194 = system: CP194
How it was run: as §1

CP201 = system: CP201
How it was run: as §1

CP203 = system: CP203
How it was run: as §1

CP211 = system: CP211
How it was run: as §1

CP215 = system: CP215
How it was run: as §1

CP217 = system: CP217
How it was run: as §1

CP237 = system: CP237
How it was run: as §1

CP238 = system: CP238
How it was run: as §1

CP247 = system: CP247
How it was run: as §1

CP250 = system: CP250
How it was run: as §1

CP252 = system: CP252
How it was run: as §1

CP256 = system: CP256
How it was run: as §1

CP260 = system: CP260
How it was run: as §1

Measured: Potency

CCCCCCCCCCCCCCCC(=O)OC(C)C
inactive: all assays above

Cc1ccccc1CNc1ncnc2c1ncn2C1OC(CO)C(O)C1O (centres undefined)
inactive: all assays above

Nc1c(CC(=O)O)cccc1C(=O)c1ccc(Br)cc1
inactive: all assays above

O=C(Nc1ccc(C(=O)O)c(O)c1)c1ccccc1
inactive: all assays above

Cc1[nH]cnc1CN1CCc2c(c3ccccc3n2C)C1=O
inactive: all assays above

C=CCN1C(=O)C(CC(C)C)NC1=S (centres undefined)
inactive: all assays above

O=C1CC[C@@H](C(=O)N2CSC[C@H]2C(=O)O)N1 ([pGlu]-[Thz]-OH)
inactive: all assays above

CCCCC[C@H](O)/C=C/[C@@H]1[C@@H](C/C=C\CCCC(=O)O)[C@@H](O)C[C@H]1O
inactive: all assays above

CC1(C)S[C@@H]2[C@H](NC(=O)[C@H](NC(=O)N3CCN(S(C)(=O)=O)C3=O)c3ccccc3)C(=O)N2[C@H]1C(=O)O
inactive: all assays above

COc1cc(CNC(=O)CCCC/C=C/C(C)C)ccc1O
inactive: all assays above

CCCCCCOc1ccccc1C(N)=O
inactive: all assays above

CC1OC1P(=O)(O)O (centres undefined)
not listed: CP260
inactive: all other assays above

Cc1c(Nc2ncccc2C(=O)O)cccc1C(F)(F)F
inactive: all assays above

Nc1ccc(O)c(C(=O)O)c1
inactive: all assays above

O=C(O)Cc1ccc(-c2ccccc2)cc1
inactive: all assays above

c1ccc2sc(SSc3nc4ccccc4s3)nc2c1
inactive: all assays above

CCC1C(=O)OCC1Cc1cncn1C (centres undefined)
inactive: all assays above

COc1ccc(/C=C/C(=O)Nc2ccccc2C(=O)O)cc1OC
inactive: all assays above

N=c1ccn2c(n1)O[C@H]1[C@H](O)[C@@H](CO)O[C@H]12
inactive: all assays above

CC1(C)[C@@H](O)CC[C@]2(C)[C@H]3C(=O)C=C4[C@@H]5C[C@@](C)(C(=O)O)CC[C@]5(C)CC[C@@]4(C)[C@]3(C)CC[C@@H]12
inactive: all assays above

COc1cc2c3cc1Oc1cc(ccc1O)C[C@@H]1c4c(cc(OC)c(O)c4Oc4ccc(cc4)C[C@@H]3N(C)CC2)CC[N+]1(C)C
inactive: all assays above

C#C[C@]1(O)CC[C@H]2[C@@H]3CCc4cc(O)ccc4[C@H]3CC[C@@]21C
inactive: all assays above

CCCCCC[C@@H](O)C/C=C\CCCCCCCC(=O)O
inactive: all assays above

Cc1ccc(O)c(-n2nc3ccccc3n2)c1
inactive: all assays above

CN1CCN(c2cc3c(nn2)Oc2ccccc2N3C)CC1
inactive: all assays above
